Source: PubChem BioAssay (National Center for Advancing Translational Sciences (NCATS))
IL1B secr inh: qHTS for Inhibitors of Inflammasome Signaling: IL-1-beta AlphaLISA Primary Screen; THP-1 LPS/ATP IL-1B secretion, AlphaLISA, 16 h; hits give low values; activity change, % at 57.5 µM; hit rate 4.7% among 360,000; AID 743279, 2014; in the data active = activity change below about -50%; inconclusive = mostly about -30% to -49%
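THP-1 cells pretreated 1 hr with compounds (up to 57.5 uM final), then stimulated with LPS (250 ng/mL final) plus ATP (1.25 mM final); secreted IL-1B measured by AlphaLISA after 16 hr, decreased signal indicating inhibition.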
HT1080 IDH1KD tx: qHTS for induction of synthetic lethality in tumor cells producing 2HG: qHTS for the HT-1080-IDH1KD cell line. AID 686971, 2013. HT-1080 IDH1 knockdown viability, ATP luminescence, 48 h. Potency, µM (doses to about 46.1 µM), usual class: cytotoxic. hit rate 2% among 360,000
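Using the IDH1-knockdown HT-1080 line run in the same batch and compound series as the NT line, viability after 48 h at 37 °C was determined by CellTiter-Glo luminescence and expressed as % activity.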
HT1080NT lethal: qHTS for induction of synthetic lethality in tumor cells producing 2HG: qHTS for the HT-1080-NT fibrosarcoma cell line | HT-1080-NT fibrosarcoma viability, CellTiter-Glo ATP luminescence, 48 h | Potency, µM (series often up to 46.1 µM), actives largely listed as cytotoxic | hit rate 1.6% among 360,000 | AID 686970, 2013;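 note: NT is the 2HG producing partner of a matched IDH1 knockdown line; nearly all actives have a fitted effect of over 55% in size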
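Read-out is CellTiter-Glo luminescence after 10 minutes at room temperature, following 48 hours' compound treatment of HT-1080-NT cells (750 cells/well, RPMI, 5% FBS, 37 degrees C).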
KB-3-1 cytotox: qHTS assay for MDR1-selective chemotherapeutics: Primary screen using the parental adenocarcinoma cell KB-3-1. KB-3-1 viability, CellTiter-Glo ATP luminescence, 72 h. Potency, µM (highest dose often 46.1 µM), hits mostly cytotoxic. hit rate 1.4% among 400,000. AID 1347075, 2019; note: nearly all actives have a fitted effect of over 60% in size
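KB-3-1 cells, DMEM (no phenol red) + 10% FBS; compound by pin transfer, 72 h, 37 °C. Readout: CellTiter-Glo luminescence after 10 min. Data normalized, curve-fitted.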
KB-V1 MDR tox: qHTS assay for MDR1-selective chemotherapeutics: Primary screen using the drug-selected MDR subline cells KB-V1; KB-V1 MDR cells viability, CellTiter-Glo, 72 h; Potency, µM (titrated, usually from 46.1 µM), most hits filed as cytotoxic; hit rate 3.4% among 400,000; AID 1347076, 2019; note: nearly all actives have a fitted effect of over 60% in size
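Following 72 h at 37 degrees C with compound, KB-V1 cell viability was read by CellTiter-Glo luminescence, medium being phenol-red-free DMEM plus 10% FBS; concentration-response parameters came from normalized, curve-fitted qHTS data.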
A number is an active result; – = inactive; ? = inconclusive; · = no result shown; [ ] = dose if it differs, or a comment. Rows were chosen to be rich in hits. Some 8.8% of all compounds tested hit in one or more screens of this group. Unless noted, calls come from the whole dose curve; as a rule, active = well fitted curve in the direction sought with a large enough effect; inconclusive = small, poorly fitted or top-dose-only effect, or another doubt; inactive = no such curve, though single readings can be large; an effect the other way counts as inactive or inconclusive.

SMILES	IL1B secr inh	HT1080 IDH1KD tx	HT1080NT lethal	KB-3-1 cytotox	KB-V1 MDR tox
O=S(=O)(c1ccccc1)N1CCN(c2cccc(Cl)c2)CC1	–	–	–	–	–
COc1ccccc1CC(=O)Nc1ccc(S(=O)(=O)N2CC(C)CC(C)C2)cc1 (stereo unspecified)	–	–	–	–	–
Cc1cc(C(C)(C)C)cc(C)c1Cn1c2[n+](c3ccc(C(F)(F)F)cc31)CCCCC2	-108	?	15µM	?	–
Cc1ccc(/C=N/NC(=O)c2cc(-c3cccnc3)nc3ccccc23)cc1	–	1.3µM	1.5µM	2.9µM	2.9µM
O=[N+]([O-])c1ccc(/C=N/Nc2ccnc3cc(Cl)ccc23)o1	-94	?	?	–	–
CCO[C@H]1OC(C(=O)N2CCN(Cc3ccc4c(c3)OCO4)CC2)=C[C@@H](C(C)(C)C)[C@@H]1CCCO	?	–	–	–	–
Cc1nnc(SCC(=O)N/N=C/c2cn(-c3ccccc3)nc2-c2ccccc2)n1-c1ccccc1	-78.4	?	?	–	?
Clc1ccc(C(c2ccccc2)c2c[nH]c3ccccc23)s1 (stereo unspecified)	·	·	·	?	–
CC1CCN(c2ccccc2NC(=O)c2ccc([N+](=O)[O-])o2)CC1	–	–	–	–	–
CCCCN(CC)CCCNC(=O)Cn1nc(CC)n2c(cc3sccc32)c1=O	·	·	·	–	?
O=C(CNc1cccc([N+](=O)[O-])c1)NCCCc1ccccc1	-95.7	–	–	–	–
O=C(CSc1nnc(-c2cccnc2)s1)Nc1ccnc2ccccc12	–	?	–	2.31µM	1.64µM
Nc1nc2ncccc2cc1C(=O)NCCc1cccs1	–	15µM	–	?	–
CC(C)N(C(=S)NCc1ccccc1)C(C)C	–	–	–	–	–
Cc1ccc(NC(=O)C2CCCN(C(=O)c3ccc(Cl)cc3)C2)c(C)c1 (stereo unspecified)	–	–	–	–	–
COc1ccc(CCn2c(C)cc(C(=O)CSc3nc(N)cc(=O)[nH]3)c2C)cc1	–	–	?	–	–
O=C(NCc1cccnc1)/C(=C\c1ccc(-c2ccc(Br)cc2)o1)S(=O)(=O)c1ccccc1	-105	5.8µM	9.2µM	?	7.3µM
COc1cccc(Cn2cnc(-c3ccccc3OC)c2-c2cccs2)c1	–	–	?	?	–
COc1ccccc1N1CCN(c2nc(C)nc3c2oc2ccccc23)CC1	–	1.3µM	1.1µM	1.4µM	1.1µM
Cc1ccccc1N=CC=C1OC(C)(C)C(C)(C)O1	–	–	–	–	–
OCCN(CCO)CC(O)COc1ccc(Br)cc1 (stereo unspecified)	–	–	–	–	–
CCOC(=O)c1ccccc1NC(=O)c1cc(S(=O)(=O)N2CCOCC2)ccc1F	-54	–	–	–	–
O=C(N[C@H]1c2ccccc2C[C@H]1O)[C@H]1O[C@@H](n2ccc(=O)[nH]c2=O)[C@H](O)[C@@H]1O	–	–	–	–	–
CCN(CC)C(=O)Cn1c(=O)c2ccccc2n2c(=S)sc(-c3cccc(C)c3)c12	–	–	–	–	2.9µM
COc1ccc(S(=O)(=O)N2CN(Cc3ccco3)c3nc4ccccc4nc32)cc1	–	?	?	–	5.8µM
SMILES	IL1B secr inh	HT1080 IDH1KD tx	HT1080NT lethal	KB-3-1 cytotox	KB-V1 MDR tox
CCN(CC)S(=O)(=O)c1cc(NC(=O)CN2C(=O)NC(C)(c3ccccc3)C2=O)ccc1C (stereo unspecified)	–	?	–	–	–
COc1ccc(-c2cc(C(F)(F)F)nc(SCC(=O)NCc3cnn(C)c3C)n2)cc1OC	–	–	–	?	9.2µM
Cc1ccc(C(=O)N2N=C(c3ccc(Br)cc3)CC2c2ccccc2O)cc1 (stereo unspecified)	-94	15µM	15µM	?	?
COc1ccccc1CNC(=O)CCn1c(=O)c2ccccc2n(CC(=O)Nc2ccc(C)cc2C)c1=O	·	·	·	–	–
Cc1cc2nc(CCN(Cc3cccnc3)C(=S)Nc3ccccc3)[nH]c2cc1C	-50.3	–	–	–	?
CCc1ccc(-c2nc(NC(=O)c3ccc(OCC(=O)Nc4ccc(F)cc4)c(OC)c3)sc2C)cc1	–	–	–	–	–
Cc1ccc2c(=O)c(C(=O)c3ccc(F)cc3)cn(CC(=O)NCc3ccccc3Cl)c2n1	·	·	·	–	–
Cc1ccc(C)c(NC(=O)CN(C)C(=O)c2ccc3[nH]c4c(c3c2)CC(C)CC4)c1 (stereo unspecified)	-54.5	?	?	–	?
Cc1ccc([N+](=O)[O-])cc1N=Nc1c(-c2ccc([N+](=O)[O-])cc2)[nH]n(C(N)=S)c1=O	?	?	?	–	?
CC(C)(C)c1ccc(OCCC(=O)OCC(=O)NC2CCCCC2)cc1	–	–	–	–	–
CCN(CC(=O)Nc1ccc2c(c1)OCCO2)Cc1nc2cc(Cl)ccc2c(=O)[nH]1	–	–	–	–	20.6µM
CCCCn1c(C)csc1=Nc1cccnc1	–	–	–	–	–
C=CCn1c(C)cc(C2=NNC(=NCc3ccccc3)SC2)c1C	–	?	?	?	9.2µM
CCOc1ccc2nc(SCC(=O)c3ccccc3)sc2c1	?	?	–	–	–
CC(C)CCNC(=O)[C@@H](c1ccccc1)N1Cc2ccccc2C1=O	·	·	·	–	–
CCOc1cc(CNCCO)cc(Br)c1OCc1ccccc1Cl	?	23µM	?	?	23µM
Cc1ccc(C)c(-n2c3nc(=O)[nH]c(=O)c-3cc3cc([N+](=O)[O-])ccc32)c1	-99	5.2µM	6.5µM	23µM	–
O=C(Nc1cccc(NC(=O)c2cccs2)c1)c1ccco1	–	–	–	–	14.6µM
COc1ccccc1-c1nnc(Nc2nc3c(OC)cccc3s2)o1	–	0.461µM	0.92µM	0.411µM	?
CC(C)N(c1ccccc1)c1ccc(NC(=O)C2CCCO2)cc1 (stereo unspecified)	–	–	–	–	20.6µM
Cc1ccc(CNC(=O)c2nnc(Cc3cccc(F)c3)o2)cc1	·	·	·	–	–
Cc1ccc(Nc2nc(CSc3nnc(-c4ccc(F)cc4)n3C)cs2)cc1	–	–	–	?	6.51µM
COc1cccc(C2=CC(c3ccc(OC)c(OC)c3OC)n3nnnc3N2)c1 (stereo unspecified)	–	–	–	–	–
CN(Cc1ccccc1)C(=O)c1oc(=O)c2ccccc2c1-c1ccccc1	–	–	–	–	8.2µM
O=C(Nc1ccccc1C(=O)N/N=C/c1ccc(F)cc1)c1ccccc1Br	–	?	–	–	25.9µM
O=C(COC(=O)Cc1ccccc1[N+](=O)[O-])NCc1ccc(F)cc1	–	–	–	–	–
